Source: PubChem BioAssay (EPA / NIEHS)
“And” between values parts separate entries of the source, which are not always exact repeats. Equal entries are not always repeated. More than one record can exist for a structure, and the calls need not agree. The source made the active and inactive calls. How the source made its calls: active means hit-call score of the fitted dose curve at least 0.9, where 1 is the maximum; inactive means score below 0.9.

How the values were obtained:
[1] = read-out: Collagen I, COL1A1 (gene 1277); experiment: BSK_MyoF_CollagenI: BioMAP Diversity Plus: MyoF Assay for Collagen I Biomarker Activity (AID 2284238); settings: primary human lung fibroblasts
In short: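 Measured by ELISA: Collagen I from human lung fibroblasts 24 h after compound addition, analysed for signal gain with DMSO as baseline; overt toxicity read from SRB staining of parallel cultures at the same time.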

[2] = read-out: Collagen III, COL3A1 (gene 1281); experiment: BSK_MyoF_CollagenIII: BioMAP Diversity Plus: MyoF Assay for Collagen III Biomarker Activity (AID 2284239); settings: primary human lung fibroblasts
In short: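 Multiplexed cell assay in lung fibroblasts, harvested at 24 h post-dose. Collagen III detected by ELISA, with positive-direction fitting relative to DMSO vehicle.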

[3] = read-out: Interleukin 17F (IL17F), IL17F (gene 112744); experiment: BSK_BT_xIL17F: BioMAP Diversity Plus: BT Assay for Interleukin 17F (IL17F) Biomarker Activity (AID 2284243); settings: primary human B cells with PBMC
In short: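 Luminex readout of IL-17F secretion, 24 h; cells: human B cells with PBMC; positive-direction analysis, DMSO control.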

[4] = read-out: Actin alpha 1 (ACTA1), ACTA1 (gene 58); experiment: BSK_MyoF_ACTA1: BioMAP Diversity Plus: MyoF Assay for Actin alpha 1 (ACTA1) Biomarker Activity (AID 2284244); settings: primary human lung fibroblasts
In short: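 Human lung fibroblast (MyoF system) cultures dosed with test chemical; alpha-SMA measured by ELISA 24 h after dosing, normalized to DMSO control. Cytotoxicity tracked in parallel cultures by SRB total-protein staining.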

[5] = read-out: Interleukin 2 (IL2), IL2 (gene 3558); experiment: BSK_BT_xIL2: BioMAP Diversity Plus: BT Assay for Interleukin 2 (IL2) Biomarker Activity (AID 2284245); settings: primary human B cells with PBMC
In short: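 Human B cell plus PBMC co-culture, 24 h after chemical dosing; secreted IL-2 quantified by Luminex xMAP multiplex, fitted for signal gain against DMSO baseline.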

[6] = read-out: Basic fibroblast growth factor (bFGF), FGF2 (gene 2247); experiment: BSK_MyoF_bFGF: BioMAP Diversity Plus: MyoF Assay for Basic fibroblast growth factor (bFGF) Biomarker Activity (AID 2284246); settings: primary human lung fibroblasts
In short: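 Human lung fibroblast cultures were dosed and measured 24 h later in 96-well format. bFGF biomarker levels quantified by ELISA, with activity fitted in the positive direction against DMSO.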

[7] = read-out: Collagen IV, COL4A1 (gene 1282); experiment: BSK_MyoF_CollagenIV: BioMAP Diversity Plus: MyoF Assay for Collagen IV Biomarker Activity (AID 2284247); settings: primary human lung fibroblasts
In short: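 Primary human lung fibroblasts (MyoF system) dosed 24 h; Collagen IV measured by ELISA. Activity fitted in positive direction against DMSO; cytotoxicity tracked by SRB total-protein staining in parallel cultures.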

[8] = read-out: Monokine induced gamma interferon (MIG), CXCL9 (gene 4283); experiment: BSK_KF3CT_MIG: BioMAP Diversity Plus: KF3CT Assay for Monokine induced gamma interferon (MIG) Biomarker Activity (AID 2284248); settings: primary human keratinocytes with fibroblasts
In short: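 MIG in dosed human skin co-cultures was measured by ELISA at 24 h, relative to DMSO.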

[9] = read-out: Vascular cell adhesion molecule 1 (VCAM1), VCAM1 (gene 7412); experiment: BSK_BF4T_VCAM1: BioMAP Diversity Plus: BF4T Assay for Vascular cell adhesion molecule 1 (VCAM1) Biomarker Activity (AID 2284249); settings: primary human bronchial epithelial cells with fibroblasts
In short: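 Human bronchial epithelial cell and dermal fibroblast co-culture exposed 24 h. VCAM-1 measured by ELISA; parallel SRB total-protein staining for cytotoxicity. Fitted in positive direction relative to DMSO.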

[10] = read-out: Collagen I, COL1A1 (gene 1277); experiment: BSK_hDFCGF_CollagenI: BioMAP Diversity Plus: hDFCGF Assay for Collagen I Biomarker Activity (AID 2284250); settings: primary human foreskin fibroblasts
In short: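 Primary human foreskin fibroblasts exposed to chemical for 24 h; Collagen I levels measured by ELISA. Cytotoxicity checked by SRB total-protein staining in parallel cultures.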

[11] = read-out: Interferon-inducible T-cell alpha chemoattractant (ITAC), CXCL11 (gene 6373); experiment: BSK_hDFCGF_ITAC: BioMAP Diversity Plus: hDFCGF Assay for Interferon-inducible T-cell alpha chemoattractant (ITAC) Biomarker Activity (AID 2284251); settings: primary human foreskin fibroblasts
In short: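 Fibroblasts (human foreskin, primary) are treated with chemical, cultured 24 h, then assayed for I-TAC by ELISA. Overt toxicity is checked in parallel cultures by sulforhodamine B staining of total protein at the same time point.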

[12] = read-out: Plasminogen activator inhibitor-1 (PAI1), SERPINE1 (gene 5054); experiment: BSK_KF3CT_PAI1: BioMAP Diversity Plus: KF3CT Assay for Plasminogen activator inhibitor-1 (PAI1) Biomarker Activity (AID 2284252); settings: primary human keratinocytes with fibroblasts
In short: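 Human keratinocyte/foreskin fibroblast co-culture dosed for 24 h; PAI-1 measured by ELISA, fitted in positive direction against DMSO baseline. Parallel SRB total-protein staining (0.1% SRB, 560 nm) assesses overt cytotoxicity.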

[13] = read-out: Monocyte Chemoattractant Protein-1 (MCP1), CCL2 (gene 6347); experiment: BSK_IMphg_MCP1: BioMAP Diversity Plus: IMphg Assay for Monocyte Chemoattractant Protein-1 (MCP1) Biomarker Activity (AID 2284253); settings: primary human endothelial cells with macrophages
In short: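 Human venular endothelial cells co-cultured with macrophages; MCP-1 measured by ELISA 24 hours post-dose and fitted against DMSO. Cytotoxicity monitored by SRB total-protein staining in parallel cultures.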

[14] = read-out: Interleukin-8 (IL8), CXCL8 (gene 3576); experiment: BSK_KF3CT_IL8: BioMAP Diversity Plus: KF3CT Assay for Interleukin-8 (IL8) Biomarker Activity (AID 2284254); settings: primary human keratinocytes with fibroblasts
In short: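 Using parallel SRB-stained cultures to flag overt toxicity, the study quantified IL-8 by ELISA in human keratinocyte–foreskin fibroblast co-cultures 24 h after dosing, with DMSO as negative control and baseline.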

Measured: AC50

FC(F)(F)C(F)(F)C(F)(F)C(F)(F)C(F)(F)C(F)(F)CCS
inactive: all assays above

O=S(=O)(O)C(F)(F)C(F)(F)C(F)(F)C(F)(F)C(F)(F)C(F)(F)C(F)(F)F
not listed: [10]
inactive: all other assays above

FC(F)(F)C(F)(F)CNCC(F)(F)C(F)(F)F
inactive: all assays above

OCC(F)(F)C(F)(F)C(F)(F)C(F)(F)C(F)(F)C(F)(F)F
inactive: [1] | [2] | [4] | [5] | [6] | [7] | [8] | [9] | [11] | [12] | [13] | [14]
active: [3] 43.8 µM and 40.2 µM | [11] 49.4 µM

FC(F)(F)C(F)(F)C(F)(F)C(F)(F)C(F)(F)C(F)(F)C(F)(F)Br
not listed: [10]
inactive: all other assays above

O=C(O)C(F)(F)C(F)(F)C(F)(F)C(F)(F)C(F)(F)C(F)(F)C(F)(F)C(F)(F)C(F)(F)C(F)F
active: [1] 19 µM and 16.1 µM | [2] 18.7 µM and 16.4 µM | [4] 38.1 µM and 36.2 µM | [7] 8.18 µM and 8.12 µM | [8] 49.3 µM and 48 µM | [9] 7.76 µM | [11] 12.8 µM and 5.95 µM | [12] 19.3 µM and 13.8 µM | [13] 49.5 µM and 48.9 µM
inactive: [3] | [5] | [6] | [9] | [14]

CCCCCCCCC(F)(F)C(F)(F)C(F)(F)C(F)(F)C(F)(F)C(F)(F)F
not listed: [10]
inactive: all other assays above

O=C(O)C=C(C(F)(F)F)C(F)(F)F
inactive: [1] | [2] | [4] | [6] | [7] | [8] | [9] | [10] | [11] | [12] | [13] | [14]
active: [3] 10.4 µM and 8.84 µM | [5] 10.1 µM and 5.58 µM | [13] 42.6 µM
